The source of these data is publication PMC7862700, “An all-to-all approach to the identification of sequence-specific readers for epigenetic DNA modifications on cytosine”.

What all share (assay): DAPPL (digital affinity profiling via proximity ligation, sequencing); 10 mM Tris-HCl pH 7.5, 50 mM NaCl, 1 mM DTT, 4% glycerol, room temperature, 30 min; GST-TFs on glutathione beads, 16-mer random dsDNA library, 0.1% formaldehyde crosslink after washing; high values mean tight binding
What all share (details): protein: recombinant; tags: N-terminal GST; dsDNA, one strand shown

The target of one assay is T1, FLI1 (Homo sapiens, UniProt Q01543 1-452).
T1 sequence: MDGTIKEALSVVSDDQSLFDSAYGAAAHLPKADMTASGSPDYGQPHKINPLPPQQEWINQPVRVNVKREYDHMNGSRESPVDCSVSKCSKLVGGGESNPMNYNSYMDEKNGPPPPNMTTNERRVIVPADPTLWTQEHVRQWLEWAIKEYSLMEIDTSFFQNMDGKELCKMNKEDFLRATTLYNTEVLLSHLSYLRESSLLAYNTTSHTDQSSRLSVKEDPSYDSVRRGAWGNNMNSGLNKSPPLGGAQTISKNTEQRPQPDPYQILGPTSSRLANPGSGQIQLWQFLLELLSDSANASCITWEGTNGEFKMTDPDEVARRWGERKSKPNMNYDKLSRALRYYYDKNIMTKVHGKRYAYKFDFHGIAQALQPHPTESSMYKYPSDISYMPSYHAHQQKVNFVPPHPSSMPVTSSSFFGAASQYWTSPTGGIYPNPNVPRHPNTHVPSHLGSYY
In a few lines: (§1)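 Human transcription factors fused to GST were expressed in yeast, captured on glutathione beads, given DNA barcodes and pooled with a GST-only negative control. Pools were incubated with 200 nmole of a 16-mer random double-stranded DNA library in Tris/NaCl/DTT/glycerol buffer at room temperature for 30 min. They were then washed, crosslinked with 0.1% formaldehyde, proximity-ligated (BsaI/T4 ligase, 1 h, 37 °C), PCR-amplified and sequenced on an Illumina NextSeq500. Binding signal is each 6-mer's read frequency for a factor divided by its frequency for the GST control.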

Another assay deals with T2, ELK1 (Homo sapiens, UniProt P19419 1-428).
T2 sequence: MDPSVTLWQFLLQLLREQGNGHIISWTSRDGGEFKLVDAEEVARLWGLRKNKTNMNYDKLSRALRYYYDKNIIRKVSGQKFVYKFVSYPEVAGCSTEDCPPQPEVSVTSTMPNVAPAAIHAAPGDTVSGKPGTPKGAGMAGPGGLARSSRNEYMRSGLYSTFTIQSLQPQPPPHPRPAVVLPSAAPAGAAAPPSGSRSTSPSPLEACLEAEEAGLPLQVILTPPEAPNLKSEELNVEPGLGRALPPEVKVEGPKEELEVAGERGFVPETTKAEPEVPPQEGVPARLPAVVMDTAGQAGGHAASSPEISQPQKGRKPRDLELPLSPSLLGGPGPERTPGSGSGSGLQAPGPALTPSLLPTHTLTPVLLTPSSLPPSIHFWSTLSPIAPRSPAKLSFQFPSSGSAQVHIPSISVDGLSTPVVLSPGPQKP
In outline: as §1

In the next assay the target is T3, GABPA (Homo sapiens, UniProt Q06546 1-454).
T3 sequence: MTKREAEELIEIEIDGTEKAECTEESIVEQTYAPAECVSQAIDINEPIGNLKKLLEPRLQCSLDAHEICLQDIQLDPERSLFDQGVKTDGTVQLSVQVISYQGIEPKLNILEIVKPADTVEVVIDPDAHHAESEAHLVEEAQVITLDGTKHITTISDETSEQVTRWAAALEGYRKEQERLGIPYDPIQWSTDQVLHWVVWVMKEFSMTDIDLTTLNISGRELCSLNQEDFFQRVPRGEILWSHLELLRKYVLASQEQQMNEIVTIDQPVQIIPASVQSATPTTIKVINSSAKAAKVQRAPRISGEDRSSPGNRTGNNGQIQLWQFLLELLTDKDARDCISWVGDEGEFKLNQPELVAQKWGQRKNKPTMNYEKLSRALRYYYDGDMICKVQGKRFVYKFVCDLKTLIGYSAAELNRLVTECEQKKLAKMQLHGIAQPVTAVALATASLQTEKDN
In a few lines: as §1

The target in another assay is T4, ERG (Homo sapiens, UniProt P11308 1-479).
T4 sequence: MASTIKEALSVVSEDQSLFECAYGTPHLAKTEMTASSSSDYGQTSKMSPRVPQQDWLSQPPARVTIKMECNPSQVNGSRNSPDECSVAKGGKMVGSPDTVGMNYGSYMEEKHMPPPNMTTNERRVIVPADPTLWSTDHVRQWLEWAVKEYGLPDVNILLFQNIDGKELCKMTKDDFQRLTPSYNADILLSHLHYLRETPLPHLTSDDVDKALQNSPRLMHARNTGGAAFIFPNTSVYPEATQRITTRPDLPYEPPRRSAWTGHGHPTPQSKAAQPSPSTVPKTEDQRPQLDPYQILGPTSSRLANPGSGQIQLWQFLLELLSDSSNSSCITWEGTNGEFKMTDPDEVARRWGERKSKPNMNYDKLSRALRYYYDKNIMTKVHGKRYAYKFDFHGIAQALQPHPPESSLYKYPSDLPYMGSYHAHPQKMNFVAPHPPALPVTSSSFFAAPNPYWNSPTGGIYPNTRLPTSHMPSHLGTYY
In a few lines: as §1

Another assay deals with ELF1 (Homo sapiens, UniProt P32519 1-619). In a few lines: as §1
The target in the next assay is T5, EHF (Homo sapiens, UniProt Q9NZC4 1-300).
T5 sequence: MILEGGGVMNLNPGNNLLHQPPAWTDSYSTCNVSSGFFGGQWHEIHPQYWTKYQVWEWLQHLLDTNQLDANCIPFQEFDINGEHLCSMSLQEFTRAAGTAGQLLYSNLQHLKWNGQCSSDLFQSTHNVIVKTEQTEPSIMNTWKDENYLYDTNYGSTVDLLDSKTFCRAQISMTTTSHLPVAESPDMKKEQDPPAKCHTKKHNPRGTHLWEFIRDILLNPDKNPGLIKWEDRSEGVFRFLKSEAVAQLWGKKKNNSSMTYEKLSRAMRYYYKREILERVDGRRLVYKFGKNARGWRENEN
In a few lines: as §1

The next assay has as its target SPI1 (Homo sapiens, UniProt P17947 1-270). In outline:
as §1

The next assay has as its target SPIB (Homo sapiens, UniProt Q01892 1-262). In a few lines: as §1
A further assay concerns the target T6, ELK3 (Homo sapiens, UniProt P41970 1-407).
T6 sequence: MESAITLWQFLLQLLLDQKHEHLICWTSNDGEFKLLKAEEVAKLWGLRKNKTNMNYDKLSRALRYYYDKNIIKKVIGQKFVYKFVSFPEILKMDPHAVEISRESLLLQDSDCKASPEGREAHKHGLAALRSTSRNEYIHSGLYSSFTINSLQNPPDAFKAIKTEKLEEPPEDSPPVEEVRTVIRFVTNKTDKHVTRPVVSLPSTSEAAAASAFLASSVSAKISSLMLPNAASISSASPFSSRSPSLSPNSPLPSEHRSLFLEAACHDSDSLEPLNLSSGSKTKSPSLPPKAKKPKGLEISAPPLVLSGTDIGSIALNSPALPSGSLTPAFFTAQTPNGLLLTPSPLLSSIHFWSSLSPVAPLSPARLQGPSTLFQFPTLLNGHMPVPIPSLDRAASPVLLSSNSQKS
In a few lines: as §1

ELF1, sequence (P32519 whole entry): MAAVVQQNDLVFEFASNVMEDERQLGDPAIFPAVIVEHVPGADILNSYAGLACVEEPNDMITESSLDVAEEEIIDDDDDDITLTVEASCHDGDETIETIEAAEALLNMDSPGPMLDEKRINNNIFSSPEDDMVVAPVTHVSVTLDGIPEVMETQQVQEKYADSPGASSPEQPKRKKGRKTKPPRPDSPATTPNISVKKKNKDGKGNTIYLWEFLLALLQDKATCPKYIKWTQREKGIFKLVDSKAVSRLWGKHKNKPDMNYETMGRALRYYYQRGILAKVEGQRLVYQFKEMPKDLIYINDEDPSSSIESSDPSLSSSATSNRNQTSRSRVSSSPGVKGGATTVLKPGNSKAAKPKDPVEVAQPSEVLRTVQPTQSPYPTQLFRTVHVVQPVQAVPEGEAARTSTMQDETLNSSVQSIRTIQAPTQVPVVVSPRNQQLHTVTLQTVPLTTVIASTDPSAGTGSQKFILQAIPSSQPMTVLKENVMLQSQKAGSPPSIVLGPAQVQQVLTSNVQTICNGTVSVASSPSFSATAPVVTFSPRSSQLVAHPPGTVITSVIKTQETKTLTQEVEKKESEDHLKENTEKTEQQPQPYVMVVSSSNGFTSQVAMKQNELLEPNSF
SPIB, sequence (Q01892 whole entry): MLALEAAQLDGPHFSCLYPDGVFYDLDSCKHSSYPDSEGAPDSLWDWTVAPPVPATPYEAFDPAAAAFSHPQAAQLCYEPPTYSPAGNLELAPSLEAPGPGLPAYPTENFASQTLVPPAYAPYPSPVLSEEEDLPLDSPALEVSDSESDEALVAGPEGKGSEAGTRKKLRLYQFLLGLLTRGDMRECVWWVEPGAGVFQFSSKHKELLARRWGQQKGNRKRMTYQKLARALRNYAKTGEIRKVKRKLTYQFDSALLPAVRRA

As to TCTACC, the binding signal is 1.54 fold enrichment (6-mer frequency, TF over GST control) with FLI1; 1.67 fold enrichment (6-mer frequency, TF over GST control) in the assay with ELK1; 1.58 fold enrichment (6-mer frequency, TF over GST control) with GABPA; 1.61 fold enrichment (6-mer frequency, TF over GST control) with ERG; 1.59 fold enrichment (6-mer frequency, TF over GST control) with ELF1; 1.61 fold enrichment (6-mer frequency, TF over GST control) with EHF. In addition, the binding signal was 1.54 fold enrichment (6-mer frequency, TF over GST control) with SPI1; 1.68 fold enrichment (6-mer frequency, TF over GST control) with SPIB; 1.43 fold enrichment (6-mer frequency, TF over GST control) in the assay with ELK3.
Consider CTTGAT, for which the binding signal is 1.52 fold enrichment (6-mer frequency, TF over GST control) with FLI1; 1.53 fold enrichment (6-mer frequency, TF over GST control) with ELK1; 1.52 fold enrichment (6-mer frequency, TF over GST control) with GABPA; 1.34 fold enrichment (6-mer frequency, TF over GST control) in the assay with ERG; 1.42 fold enrichment (6-mer frequency, TF over GST control) in the assay with ELF1; 1.51 fold enrichment (6-mer frequency, TF over GST control) with EHF. Moreover, the binding signal is 1.27 fold enrichment (6-mer frequency, TF over GST control) with SPI1; 1.41 fold enrichment (6-mer frequency, TF over GST control) with SPIB; 1.34 fold enrichment (6-mer frequency, TF over GST control) with ELK3.
For the sequence CATTCC, the binding signal in the assay with FLI1 was 1.29 fold enrichment (6-mer frequency, TF over GST control); in the assay with ELK1, 1.2 fold enrichment (6-mer frequency, TF over GST control); with GABPA, 1.27 fold enrichment (6-mer frequency, TF over GST control); with ERG, 1.25 fold enrichment (6-mer frequency, TF over GST control); with ELF1, 1.25 fold enrichment (6-mer frequency, TF over GST control); with EHF, 1.19 fold enrichment (6-mer frequency, TF over GST control). The binding signal in the assay with SPI1 is 1.25 fold enrichment (6-mer frequency, TF over GST control); with SPIB, 1.3 fold enrichment (6-mer frequency, TF over GST control); with ELK3, 1.3 fold enrichment (6-mer frequency, TF over GST control).
For the sequence TCTTAA, the binding signal with FLI1 was 1.18 fold enrichment (6-mer frequency, TF over GST control); with ELK1 it was 1.13 fold enrichment (6-mer frequency, TF over GST control); with GABPA it was 1.16 fold enrichment (6-mer frequency, TF over GST control); with ERG, 1.21 fold enrichment (6-mer frequency, TF over GST control); with ELF1, 1.23 fold enrichment (6-mer frequency, TF over GST control); with EHF, 1.09 fold enrichment (6-mer frequency, TF over GST control). Besides, the binding signal with SPI1 is 1.23 fold enrichment (6-mer frequency, TF over GST control); in the assay with SPIB, 1.23 fold enrichment (6-mer frequency, TF over GST control); with ELK3, 1.23 fold enrichment (6-mer frequency, TF over GST control).
Regarding TGTTAA, the binding signal with FLI1 is 1.11 fold enrichment (6-mer frequency, TF over GST control); with ELK1, 1.15 fold enrichment (6-mer frequency, TF over GST control); with GABPA, 1.17 fold enrichment (6-mer frequency, TF over GST control); with ERG, 1.11 fold enrichment (6-mer frequency, TF over GST control); in the assay with ELF1 it was 1.09 fold enrichment (6-mer frequency, TF over GST control); with EHF, 1.03 fold enrichment (6-mer frequency, TF over GST control). The binding signal with SPI1 was 1.07 fold enrichment (6-mer frequency, TF over GST control); with SPIB, 1.13 fold enrichment (6-mer frequency, TF over GST control); in the assay with ELK3, 1.15 fold enrichment (6-mer frequency, TF over GST control).
For the sequence AACGCT, the binding signal with FLI1 is 1.16 fold enrichment (6-mer frequency, TF over GST control); with ELK1, 1.22 fold enrichment (6-mer frequency, TF over GST control); with GABPA it was 1.22 fold enrichment (6-mer frequency, TF over GST control); in the assay with ERG, 1.19 fold enrichment (6-mer frequency, TF over GST control); with ELF1, 1.27 fold enrichment (6-mer frequency, TF over GST control); in the assay with EHF it was 1.23 fold enrichment (6-mer frequency, TF over GST control). In addition, the binding signal with SPI1 is 1.17 fold enrichment (6-mer frequency, TF over GST control); in the assay with SPIB, 1.21 fold enrichment (6-mer frequency, TF over GST control); with ELK3, 1.2 fold enrichment (6-mer frequency, TF over GST control).
As for CGATTT, the binding signal is 1.23 fold enrichment (6-mer frequency, TF over GST control) with FLI1; 1.08 fold enrichment (6-mer frequency, TF over GST control) with ELK1; 1.08 fold enrichment (6-mer frequency, TF over GST control) in the assay with GABPA; 1.17 fold enrichment (6-mer frequency, TF over GST control) in the assay with ERG; 1.09 fold enrichment (6-mer frequency, TF over GST control) with ELF1; 1.26 fold enrichment (6-mer frequency, TF over GST control) with EHF. In addition, the binding signal was 1.09 fold enrichment (6-mer frequency, TF over GST control) in the assay with SPI1; 1.1 fold enrichment (6-mer frequency, TF over GST control) with SPIB; 1.04 fold enrichment (6-mer frequency, TF over GST control) in the assay with ELK3.
